Source: PubChem BioAssay AID1347418 (Sanford-Burnham Center for Chemical Genomics, 2020)
Hit rate of the full screen: of about 1,300 compounds, about 750 (58%) were called active. Some of the results follow.

Each molecule was assayed against Sulfhydryl oxidase 1 (Homo sapiens) (UniProt O00391) (assay: QSOX1 enzyme inhibitors, primary screen, biochemical, ROS-Glo H2O2 luminescence, HTS (AID 1347418)). Conditions: recombinant QSOX1, ROS-Glo H2O2 luminescence; at 12.5 µM; hits give high values; active = any value above zero.
Chain of Sulfhydryl oxidase 1 (Homo sapiens) (O00391 whole entry, looked up): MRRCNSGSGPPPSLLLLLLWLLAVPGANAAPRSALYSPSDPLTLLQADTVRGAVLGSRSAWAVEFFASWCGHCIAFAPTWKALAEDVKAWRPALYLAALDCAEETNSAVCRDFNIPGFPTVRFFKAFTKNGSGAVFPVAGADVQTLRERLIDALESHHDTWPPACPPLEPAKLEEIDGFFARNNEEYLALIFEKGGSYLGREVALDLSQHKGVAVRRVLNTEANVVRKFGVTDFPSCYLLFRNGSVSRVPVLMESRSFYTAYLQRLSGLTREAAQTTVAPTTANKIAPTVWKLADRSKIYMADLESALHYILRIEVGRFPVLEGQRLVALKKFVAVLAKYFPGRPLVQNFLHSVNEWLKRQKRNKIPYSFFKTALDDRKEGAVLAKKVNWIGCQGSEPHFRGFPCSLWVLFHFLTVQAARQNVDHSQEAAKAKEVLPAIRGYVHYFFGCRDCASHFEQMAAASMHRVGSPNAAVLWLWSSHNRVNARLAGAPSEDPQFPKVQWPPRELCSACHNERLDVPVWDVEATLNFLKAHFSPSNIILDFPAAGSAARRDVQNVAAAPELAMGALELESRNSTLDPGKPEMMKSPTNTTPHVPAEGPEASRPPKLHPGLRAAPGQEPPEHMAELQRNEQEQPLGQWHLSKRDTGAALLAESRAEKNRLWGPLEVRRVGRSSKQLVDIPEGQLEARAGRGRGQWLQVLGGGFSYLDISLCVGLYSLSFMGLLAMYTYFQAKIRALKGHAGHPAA

Row | Compound | inhibition
1 | COc1cc(Cc2cnc(N)nc2N)cc(OC)c1OC | 0.5% (active)
2 | CCC1(c2ccccc2)C(=O)NCNC1=O | 2.4% (active)
3 | Fc1ccc(CN(C2=NCCN2)c2c(Cl)cccc2Cl)cc1 | 1.1% (active)
4 | CSc1ccc(C(=O)c2[nH]c(=O)[nH]c2C)cc1 | -1.7% (inactive)
5 | Oc1cc(O)cc(/C=C/c2ccc(O)c(O)c2)c1 | 44% (active)
6 | N[C@@H](CCCC(=O)O)C(=O)O | 6.7% (active)
7 | CCN(CC)CCCN(c1ccccc1)C1Cc2ccccc2C1 | 40.2% (active)
8 | O=c1cc(N2CCOCC2)oc2c(-c3ccccc3)cccc12 | -2.2% (inactive)
9 | CC(C)(CO)Cc1cc(C(C)(C)C)c(O)c(C(C)(C)C)c1 | 4.9% (active)
10 | COc1cc(CNC(=O)CCCCCCC(C)C)ccc1O | 7.6% (active)
11 | COC(=O)C1=C(C)NC(C)=C(C(=O)OC(C)(C)CN(C)CCC(c2ccccc2)c2ccccc2)C1c1cccc([N+](=O)[O-])c1 (configuration not stated) | -1.4% (inactive)
12 | Cc1ccc(S(=O)(=O)N[C@@H](Cc2ccccc2)C(=O)CCl)cc1 | -8.2% (inactive)
13 | Cn1ncc(S(=O)(=O)Cc2ccccc2)c(Br)c1=O | -5.4% (inactive)
14 | N#C/C(=C\c1ccc(O)c(O)c1)C(=O)NCc1ccccc1 | 26.3% (active)
15 | CCCCNC(=O)NS(=O)(=O)c1ccc(C)cc1 | -6.3% (inactive)
16 | Oc1ccc(/C=C/c2cc(O)cc(O)c2)cc1 | 23.2% (active)
17 | C[C@]12C=CC(=O)C=C1CC[C@@H]1C2=CC[C@]2(C)[C@@H](C(=O)CN3CCN(c4cc(N5CCCC5)nc(N5CCCC5)n4)CC3)CC[C@@H]12 | -5.3% (inactive)
18 | O=C1Cc2cc(CCN3CCN(c4nsc5ccccc45)CC3)c(Cl)cc2N1 | 8.8% (active)
19 | CC1(C)NC(=O)N(c2ccc([N+](=O)[O-])c(C(F)(F)F)c2)C1=O | -0.4% (inactive)
20 | CCCCCCC(=O)OC1CC(C)(C)NC(C)(C)C1 | 1.1% (active)
21 | CC(N)(Cc1ccc(O)cc1)C(=O)O (configuration not stated) | 0% (inactive)
22 | O=C(O)COCCN1CCN(C(c2ccccc2)c2ccc(Cl)cc2)CC1 (configuration not stated) | 0.5% (active)

Row | Compound | inhibition
23 | CN(C)C(=O)n1nnnc1Cc1ccc(-c2ccccc2)cc1 | 5.2% (active)
24 | FC(F)(F)c1ccccc1-n1ccnc1 | 4% (active)
25 | CCN(CC)CCCC(C)Nc1ccnc2cc(Cl)ccc12 (configuration not stated) | -4.9% (inactive)
26 | Cc1cnc(C(=O)NCCc2ccc(S(=O)(=O)NC(=O)NC3CCCCC3)cc2)cn1 | 5.4% (active)
27 | CNCCC=C1c2ccccc2CCc2ccccc21 | 2.3% (active)
28 | CCc1ccc(/C=C2/SC(=S)NC2=O)cc1 | -3% (inactive)
29 | Cc1ccc2nc(CN(CCN(Cc3nc4ccc(C)cc4[nH]3)Cc3nc4ccc(C)cc4[nH]3)Cc3nc4ccc(C)cc4[nH]3)[nH]c2c1 | -0.7% (inactive)
30 | N=C(N)SCCN | 6.4% (active)
31 | O=C(O)c1cccnc1Nc1cccc(C(F)(F)F)c1 | 3.2% (active)
32 | CCC(C)N(C)C(=O)c1cc2ccccc2c(-c2ccccc2Cl)n1 (configuration not stated) | -1.2% (inactive)
33 | Cc1cc(C)c(/C=C2\C(=O)Nc3ccccc32)[nH]1 | 36.3% (active)
34 | CCCOC(=O)c1c(-c2ccccc2)nc(CC)c(C(=O)SCC)c1CCC | -3.6% (inactive)
35 | OC[C@H]1O[C@@H](n2cnc3c(NC4CCCC4)ncnc32)C(O)[C@H]1O (some centres not stated) | 0.7% (active)
36 | Cc1nc2c(OCc3ccccc3)cccn2c1CC#N | -7.9% (inactive)
37 | CCC(=O)N1CCN(C(=O)c2ccccc2)CC1 | -5.7% (inactive)
38 | CCCNCC(O)COc1ccccc1C(=O)CCc1ccccc1 (configuration not stated) | -7.1% (inactive)
39 | OC(CN1CCN(c2cccc(Cl)c2)CC1)C(c1ccccc1)c1ccccc1 (configuration not stated) | 5.1% (active)
40 | O=C(Nc1ccc([N+](=O)[O-])cc1Cl)c1cc(Cl)ccc1O | 8% (active)
41 | CC(C)NCC(O)COc1cccc2ccccc12 (configuration not stated) | -1.6% (inactive)
42 | CC(C)NCC(O)c1cc(O)cc(O)c1 (configuration not stated) | -2.6% (inactive)
43 | CN(C)CCCN1c2ccccc2Sc2ccc(C(F)(F)F)cc21 | 24.1% (active)
44 | Oc1cc2c(c(Cl)c1O)CCNCC2c1ccccc1 (configuration not stated) | 24.1% (active)

Row | Compound | inhibition
45 | Cc1cc(NC2CCCCC2)nc(-n2nc(C)cc2C)n1 | 1.1% (active)
46 | COc1cc2c(cc1OC)-c1cc(=Nc3c(C)cc(C)cc3C)n(C)c(=O)n1CC2 | -1.4% (inactive)
47 | Cc1nc2n(c(=O)c1CCN1CCC(c3noc4cc(F)ccc34)CC1)CCCC2O (configuration not stated) | 1.5% (active)
48 | CCCNC(C)C(=O)Nc1ccccc1C (configuration not stated) | -4.7% (inactive)
49 | CC(C)COC(=O)OCN1C(=O)CN(CCN2CC(=O)N(COC(=O)OCC(C)C)C(=O)C2)CC1=O | 2.6% (active)
50 | Cc1cnc(NC(=O)C2=C(O)c3ccccc3S(=O)(=O)N2C)s1 | 5.4% (active)
51 | CC(=O)N[C@@H](CS)C(=O)O | 1.8% (active)
52 | COC1(C2=NCCN2)COc2ccccc2O1 (configuration not stated) | 3.2% (active)
53 | CC(=O)OCC1=C(C(=O)O)N2C(=O)[C@@H](NC(=O)Cc3cccs3)[C@H]2SC1 | 1% (active)
54 | Cc1cccc(C#Cc2ccccc2)n1 | 2.9% (active)
55 | COc1ccc(CCn2nnnc2C2(c3ccc(C)cc3)CC2)cc1 | 0.5% (active)
56 | CN(C)CCC(c1ccccc1)c1ccccn1 (configuration not stated) | 1.1% (active)
57 | CC[C@@H]1Cc2cc(O)ccc2C2=C1c1ccc(O)cc1C[C@H]2CC | 41.5% (active)
58 | CC(C)C(=O)c1c(C(C)C)nn2ccccc12 | -4.2% (inactive)
59 | CCC1(O)CC2CN(CCc3c([nH]c4ccccc34)[C@@](C(=O)OC)(c3cc4c(cc3OC)N(C=O)C3[C@]45CCN4CC=C[C@@](CC)([C@@H](OC(C)=O)[C@]3(O)C(=O)OC)[C@H]45)C2)C1 (some centres not stated) | -0.2% (inactive)
60 | CN(C)CCCC1(c2ccc(F)cc2)OCc2cc(C#N)ccc21 (configuration not stated) | -4.9% (inactive)
61 | CO/N=C(\C(=O)N[C@@H]1C(=O)N2C(C(=O)O)=C(COC(C)=O)CS[C@H]12)c1csc(N)n1 | -6.9% (inactive)
62 | CCOC(=O)C1=C(C)NC(C)=C(C(=O)OC)C1c1cccc(Cl)c1Cl (configuration not stated) | 3% (active)
63 | C#CCn1c(=O)c2c(ncn2C)n(C)c1=O | -0.9% (inactive)
64 | CN1CCN(CC(=O)N2c3ccccc3C(=O)Nc3cccnc32)CC1 | -2.7% (inactive)
65 | c1cnc2c(c1)ccc1cccnc12 | -2.1% (inactive)
66 | NC(=O)c1cccc(N)c1 | 2.2% (active)

Row | Compound | inhibition
67 | O=C(O)CCc1ccc(NCc2cccc(Oc3ccccc3)c2)cc1 | 13.1% (active)
68 | O=C1CCC(N2C(=O)c3ccccc3C2=O)C(=O)N1 (configuration not stated) | -1.8% (inactive)
69 | COc1ccccc1N1CCN(CCCNc2c(C)c(=O)n(C)c(=O)n2C)CC1 | 7.4% (active)
70 | COc1ccccc1N1CCN(CCN(C(=O)c2ccc(F)cc2)c2ccccn2)CC1 | 7.1% (active)
71 | CCc1ccc2c(-c3cccc(Cl)c3)nc(=O)n(CC)c2n1 | -0.7% (inactive)
72 | C=CCn1c(=O)c2c(nc(-c3ccc(S(=O)(=O)O)cc3)n2C)n(C)c1=O | -0.9% (inactive)
73 | NCCCCC(=O)O | -2.5% (inactive)
74 | N=C(N)N1CCc2ccccc2C1 | -3.7% (inactive)
75 | O=C(O)/C(=C/c1c(C(=O)O)[nH]c2cc(Cl)cc(Cl)c12)c1ccccc1 | 3.9% (active)
76 | COc1ccccc1CNCCCCCCNCCCCCCCCNCCCCCCCNc1ccccc1OC | 1.8% (active)
77 | CN(C)C(=O)C(CCN1CCC(O)(c2ccc(Cl)cc2)CC1)(c1ccccc1)c1ccccc1 | -0.9% (inactive)
78 | Nc1ncnc2c1ncn2C1CCCO1 (configuration not stated) | -0.8% (inactive)
79 | COC(=O)C1=C(C)NC(C)=C(C(=O)OC)C1c1ccccc1[N+](=O)[O-] | -1.1% (inactive)
80 | CCCC(=O)NCCc1c2n(c3ccc(OC)cc13)CCCc1ccccc1-2 | 15% (active)
81 | c1ccc(C2CN3CCSC3=N2)cc1 (configuration not stated) | 0.3% (active)
82 | CN1CCC[C@H]1c1cccnc1 | -0.6% (inactive)
83 | c1ccc2c(c1)CC(N1CCN(c3cccc4c3OCCO4)CC1)C2 | 4.5% (active)
84 | CCOC(=O)C1=C(C)NC(C)=C(C(=O)OCC)C1c1c(F)c(F)c(F)c(F)c1F | -3.2% (inactive)
85 | COc1ccccc1OCC(O)CN1CCN(CC(=O)Nc2c(C)cccc2C)CC1 (configuration not stated) | 3.9% (active)
86 | Cc1ccc(C(=O)Nc2ccc(S(=O)(=O)[O-])c3c2C(S(=O)(=O)[O-])=[C+]C(S(=O)(=O)O)=[C+]3)cc1NC(=O)c1cccc(NC(=O)Nc2cccc(C(=O)Nc3cc(C(=O)Nc4ccc(S(=O)(=O)[O-])c5c4C(S(=O)(=O)[O-])=[C+]C(S(=O)(=O)O)=[C+]5)ccc3C)c2)c1 | -5.3% (inactive)
87 | COc1ccc2c(c1OC)C(=O)O[C@@H]2[C@H]1c2c(cc3c(c2OC)OCO3)CCN1C | -4.2% (inactive)
88 | CCOC(=O)N1CCN(/[N+]([O-])=N/Oc2ccc([N+](=O)[O-])cc2[N+](=O)[O-])CC1 | -34% (inactive)

Row | Compound | inhibition
89 | Cn1cnc([N+](=O)[O-])c1Sc1ncnc2nc[nH]c12 | 0.2% (active)
90 | N[C@@H](Cc1c[nH]c2ccccc12)C(=O)O | -0.2% (inactive)
91 | CCCCCCCCc1ccc(-c2ccc(C(=O)O)cc2)cc1 | -5.7% (inactive)
92 | Clc1ccc(C(c2ccccc2Cl)C(Cl)Cl)cc1 (configuration not stated) | 22.6% (active)
93 | CCN(CC)CCOC(=O)c1cc(Cl)c(N)cc1OC | -5.7% (inactive)
94 | COc1cccc2c1[C@@H]1CN(CCCCn3c(=O)[nH]c4c(sc5ncc(-c6ccccc6)nc54)c3=O)C[C@@H]1CO2 | -1.5% (inactive)
95 | O=C1CCc2cc(OCCCCc3nnnn3C3CCCCC3)ccc2N1 | 1.5% (active)
96 | O=C1Cc2c([nH]c3ccc(Br)cc23)-c2ccccc2N1 | -0.3% (inactive)
97 | CCN1CCC[C@H]1CNC(=O)c1c(O)c(Cl)cc(Cl)c1OC | 2.3% (active)
98 | CCN1CCc2nc(N)oc2CC1 | 2.8% (active)
99 | NC(N)=NC(N)=Nc1ccccc1 | -4.7% (inactive)
100 | Cc1cn([C@H]2C=C[C@@H](CO)O2)c(=O)[nH]c1=O | 0.2% (active)
101 | NC1CCN(O)C1=O (configuration not stated) | 1.1% (active)
102 | CCN(CC)C(C)CN1c2ccccc2Sc2ccccc21 (configuration not stated) | 50.6% (active)
103 | NC(=O)c1ncn([C@@H]2O[C@H](CO)[C@@H](O)[C@H]2O)n1 | -3.1% (inactive)
104 | C#CCN(C)CCCOc1ccc(Cl)cc1Cl | -1.5% (inactive)
105 | C=C1C(=O)O[C@@H]2[C@H]3O[C@]3(C)CCC=C(C)CC[C@@H]12 | 0.5% (active)
106 | COc1cc(NS(C)(=O)=O)ccc1Nc1c2ccccc2nc2ccccc12 | 42.7% (active)
107 | CN(C)[C@@H]1C(=O)C(C(N)=O)=C(O)[C@@]2(O)C(=O)C3=C(O)c4c(O)ccc(Cl)c4[C@@H](O)[C@H]3C[C@@H]12 | 9.5% (active)
